About 3,300 (8.5%) of roughly 39,000 compounds were called active. The full list was thinned out, with actives kept by preference.

The test deals with HepG2. The test can be described thus: cytotoxicity call (relative viability < 0.9). The note with it: 10 µM.
As to `C[C@H](CO)N1C[C@H](C)[C@H](CN(C)Cc2ccc(Oc3ccccc3)cc2)Oc2ccc(NC(=O)Cn3cnnn3)cc2CC1=O`, the cytotoxicity call is “inactive”.
In the case of `OC(c1ccc(-c2ccc(CN3CCN(Cc4ccncc4)CC3)cc2)c(F)c1)(C(F)(F)F)C(F)(F)F` it was “inactive”.
Regarding `Fc1cccc2c(Cl)ccnc12`, the cytotoxicity call was “inactive”.
In the case of `C[C@H]1[C@H]([Si](C)(C)F)[C@@H](CCO)O[C@]12C(=O)N(Cc1cccc(N3C(=O)c4ccccc4Oc4ccccc43)c1)c1ccccc12` it was “inactive”; in that of `COc1ccc(S(=O)(=O)Nc2cccc3c2O[C@@H](CN(C)Cc2ccc(Cl)c(Cl)c2)[C@H](C)CN([C@@H](C)CO)C3=O)cc1`, “inactive”.
The value for `COc1ccc(S(=O)(=O)N(C)C[C@H]2OCCCC[C@@H](C)Oc3ccc(NC(=O)Nc4ccc(C(F)(F)F)cc4)cc3C(=O)N([C@H](C)CO)C[C@@H]2C)cc1` was “inactive”.
As for `CC(C)CC(NC(=O)C(C)NC(=O)CNC(=O)C(NC=O)C(C)C)C(=O)NC(C)C(=O)NC(C(=O)NC(C(=O)NC(C(=O)NC(Cc1c[nH]c2ccccc12)C(=O)NC(CC(C)C)C(=O)NC(Cc1c[nH]c2ccccc12)C(=O)NC(CC(C)C)C(=O)NC(Cc1c[nH]c2ccccc12)C(=O)NC(CC(C)C)C(=O)NC(Cc1c[nH]c2ccccc12)C(=O)NCCO)C(C)C)C(C)C)C(C)C` (configuration not stated) [GRAMICIDIN (gramicidin A shown) ], the cytotoxicity call was “active”.
In the case of `CC(C)CN1C(=O)[C@@]2(c3ccc([N+](=O)[O-])cc3)CC(=O)N(CC34CC5CC(CC(C5)C3)C4)[C@@H]2c2ccc(CO)cc21` it was “inactive”; in that of `C[C@H]1CCCCO[C@H](CN(C)C(=O)Nc2cccc3ccccc23)[C@@H](C)CN([C@@H](C)CO)C(=O)c2cc(NS(C)(=O)=O)ccc2O1`, “inactive”; in that of `CC(C)N1C[C@H](C)[C@@H](CN(C)Cc2ccc(Oc3ccccc3)cc2)Oc2c(NC(=O)C3CCN(C)CC3)cccc2C1=O`, “active”.
In the case of `CN(C)CCCNC(=O)[C@@]1(Cc2ccccc2I)c2ccccc2C(=O)N(C2CCCCC2)[C@H]1c1ccc(CO)cc1` it was “active”; in that of `CCn1nnc2c(SCC(N)=O)ncnc21`, “inactive”.
In the case of `C[C@H](CO)N1C[C@H](C)[C@H](CN(C)Cc2ccc(C(F)(F)F)cc2)Oc2ccc(NC(=O)Nc3ccc4c(c3)OCO4)cc2CC1=O` it was “inactive”; in that of `C[C@@H]1CCCCO[C@H](CN(C)Cc2ccc3c(c2)OCO3)[C@H](C)CN([C@@H](C)CO)C(=O)c2cc(NC(=O)Cc3ccccc3)ccc2O1`, “inactive”; in that of `Cn1cnc(S(=O)(=O)N2C[C@@H](O)COC[C@@H]3O[C@@H](CC(=O)NCc4cccc(F)c4)CC[C@H]32)c1`, “inactive”.
Consider `CC(C)NC(=O)Nc1ccc2c(c1)CC(=O)N([C@H](C)CO)C[C@H](C)[C@H](CN(C)S(=O)(=O)c1ccc(Cl)cc1)O2`, for which the cytotoxicity call is “inactive”.
The value for `COc1ccccc1C#Cc1ccc2c(c1)O[C@@H](CN(C)Cc1cncnc1)[C@H](C)CN([C@H](C)CO)S2(=O)=O` was “inactive”.

Values taken from the antibiotic and cytotoxicity screens of Wong et al. (2023).
